The results in this text go back to PubChem BioAssay AID2284418 (EPA ToxCast).

Inconclusive results are not listed. Activity calls are given as the source filed them. How the source made its calls: active means hit-call score of the fitted dose curve at least 0.9, where 1 is the maximum; inconclusive means response in the unintended direction; inactive means score below 0.9.

This assay relates to SRY-box transcription factor 17 (SOX17) Protein Expression, Deisenroth Lab, SOX17 (gene 64321). Put plainly: CCTE_Deisenroth_DEVTOX-GLR_Meso_SOX17: CCTE's DevTox GLR-Meso Assay Evaluation of SRY-box transcription factor 17 (SOX17) Protein Expression, Deisenroth Lab. As to the method:
CCTE_Deisenroth_DEVTOX-GLR_Meso assay is a cell-based, multiplex-readout assay that uses RUES2-GLR, a human pluripotent cell line, with measurements taken at 48 hours after chemical dosing in a 384-well microplateCCTE_Deisenroth_DEVTOX-GLR_Meso_SOX17 is 1 of 4 assay components calculated from the CCTE_Deisenroth_DEVTOX-GLR_Meso assay and it measures an the percentage of cells in an endoderm state. Using a type of inducible fluorescent protein reporter, gain-of-signal activity can be used to understand changes in gene expression with fluorescent microscopy. The percentage of SOX17+ cells are determined by calculating the number of SOX17+ cells divided by cell count. To generalize the intended target to other relatable targets, this assay component is annotated to the transcription factor intended target family, where the subfamily is SRY-related HMG-box.Data from the assay component CCTE_Deisenroth_DEVTOX-GLR_Meso_SOX17 was analyzed as 1 assay endpoint. The endpoint is the percent SOX17+ cell population minus the 0.2% DMSO control in the CCTE_Deisenroth_DEVTOX-GLR_Meso assay. This assay endpoint can be referred to as a secondary readout since this assay has produced multiple assay endpoints where this one serves as a measure of endoderm differentiation.
All assay protocols are aligned to the DevTox GLR-Endo assay workflow. Cells are seeded into 384-well microplates for 24 hours prior to initiating differentiation in defined media for a total duration of 48 hours. A total of two chemical exposures are administered in 24-hour intervals during the 48-hour differentiation period. At the assay termination point, cells are fixed and stained with a fluorescent dye demarcating the nucleus. High-content imaging is used to acquire brightfield and fluorescent channel images across 5 fields per well. Cell identification and mean biomarker fluorescence intensities are calculated with image analysis software to determine the total cell counts for viability assessment and the biomarker expression frequency for each lineage-dependent assay. A typical experimental design tests a 10-point concentration series (1 nM - 200 uM) for 28 compounds in single technical replicate. Assay plate controls include non-differentiated pluripotent cells (baseline control), lineage-specific differentiated cells (differentiation control), and DMSO solvent exposed differentiated cells (solvent control). Experiments typically comprise a minimum of four experimental replicates (n=4).
Turning to `O=C1NS(=O)(=O)c2ccccc21`, the call was inactive.
On to `O=C1NC(=O)C(c2ccccc2)(c2ccccc2)N1`, for which the AC50 is 146 µM (active).
On the same count and under the same terms, the same measure for `CCN(CC)CCNC(=O)c1c(C)[nH]c(/C=C2\C(=O)Nc3ccc(F)cc32)c1C`: 0.8 µM (active); for `CS(=O)(=O)OCCCCOS(C)(=O)=O`: 107 µM (active).
With `Nc1cccc2c1C(=O)N(C1CCC(=O)NC1=O)C2=O` (centres undefined), the call was inactive.
As to `CC(C)(c1ccc(O)cc1)c1ccc(O)cc1`, the AC50 is 142 µM (active).
On the same count and under the same terms, the value for `CC/C(=C(/CC)c1ccc(O)cc1)c1ccc(O)cc1` was 6.47 µM (active).
For the compound `O=C1CCC(N2C(=O)c3ccccc3C2=O)C(=O)N1` (centres undefined), the result was inactive.
Consider `CC1=C(/C=C/C(C)=C/C=C/C(C)=C\C(=O)O)C(C)(C)CCC1`, for which the AC50 is 30.2 µM (active).
Same read-out and setting: the value for `O=c1[nH]cc(F)c(=O)[nH]1` was 22.6 µM (active).
For `CC1=C(/C=C/C(C)=C/C=C/C(C)=C/C(=O)O)C(C)(C)CCC1`, the AC50 was 22 µM (active).
Take `Nc1nc2ncc(CNc3ccc(C(=O)N[C@@H](CCC(=O)O)C(=O)O)cc3)nc2c(=O)[nH]1`: the compound was classed as inactive.
Same read-out and setting: the same measure for `CCCC(CCC)C(=O)O`: “inactive”.
As to `CN(Cc1cnc2nc(N)nc(N)c2n1)c1ccc(C(=O)N[C@@H](CCC(=O)O)C(=O)O)cc1`, the concentration at half-maximal activity (AC50) is 0.0944 µM (active).
